Source: PubChem BioAssay
Most compounds without a hit are left out; they make up all but 6.5% or so of the library.
Marburg entry inh = Marburg virus entry inhibition; Marburg virus pseudotyped entry inhibition, cell reporter; Potency, µM (top dose mostly 37.8 µM), hits mostly inhibitors; actives 1.8% (n = 300,000); calls by dose curve; tested in HEK293 cells
FMDV antiviral = blocks foot and mouth disease virus; Potency, µM (doses to about 57.9 µM), usual class: inhibitors; actives 1.2% (n = 410,000); AID 1159524; FMDV antiviral cell-based qHTS; calls by dose curve; tested in HEK293T cells; also: read-out not given here; nearly all actives have a fitted effect of over 45% in size
Vaccinia mCherry = inhibitors of vaccinia virus infection (mCherry reporter signal); Vaccinia virus mCherry reporter infection, fluorescence; Potency, µM (top dose mostly 36.5 µM), usual class: inhibitors; actives 0.63% (n = 310,000); calls by dose curve; tested in A549 cells; also: nearly all actives have a fitted effect of over 35% in size
Lassa entry inh = Lassa virus entry inhibition | Lassa virus pseudotype entry inhibition, cell reporter | Potency, µM (series often up to 37.9 µM), usual class: inhibitors | actives 1.2% (n = 300,000) | AID 540256; calls by dose curve; tested in HEK293 cells; also: nearly all actives have a fitted effect of over 50% in size
VACV Venus inh = vaccinia inhibition (Venus reporter). Vaccinia virus Venus reporter expression, fluorescence. Potency, µM (series often up to 36.5 µM), most hits filed as inhibitors. actives 0.46% (n = 330,000); calls by dose curve; tested in A549 cells; also: nearly all actives have a fitted effect of over 30% in size
HCMV inh = inhibitors of human cytomegalovirus; HFF cells, HCMV-luciferase reporter, 72 h; hits give low values; activity change, negative = inhibition, % at 57.5 µM; actives 4.5% (n = 410,000); AID 1259415; in the data active = activity change below about -60%; inconclusive = no clear call, values can overlap the other calls; inactive = above about -39%
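Steps: HFFs plated, 16 h 37C; compounds added; HCMV-luciferase added to MOI 1 PFU/cell; 72 h 37C; OneGlo reagent, 5 min room temperature; luminescence read, normalized to controls.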
Numbers stand for hits; . = inactive; ? = inconclusive; / = no result shown.

SMILES | Marburg entry inh | FMDV antiviral | Vaccinia mCherry | Lassa entry inh | VACV Venus inh | HCMV inh
Nc1ccc2c(c1)C(=NO)c1cc([N+](=O)[O-])ccc1-2 | ? | . | ? | . | . | -84.9
CCOC(=O)/C=C/[C@H](CC(C)C)NC(=O)C(F)(F)F | / | / | / | / | / | .
OC[C@H]1O[C@H](c2ccccc2)C=C[C@H]1O | . | / | / | / | / | /
COCCNC(=S)NC1CC2CCCC(C1)N2Cc1cccs1 (centres undefined) | ? | / | . | . | . | .
COc1ccc(C(=O)c2sc(Nc3ccccc3)nc2N)cc1OC | ? | ? | ? | . | ? | -92.1
COc1ccc(/C=N/Nc2nnc(C)n2N)cc1OC | ? | . | ? | ? | ? | -61
Cc1nn2c(C)c(C(=O)NCC(C)c3ccccc3)cnc2c1-c1ccccc1 (centres undefined) | / | . | . | . | . | .
O=C(CSc1ccccn1)N1CCN(c2cccc(Cl)c2)CC1 | . | . | / | . | / | -73.4
C=C1C(=O)O[C@@H]2[C@H]1[C@@H](OC(=O)/C(C)=C/C)C/C(C)=C\C(=O)/C=C(\C)[C@@H]2O | / | 28µM | ? | / | 11µM | -98
CCN1CCN(c2ccc(S(=O)(=O)N3CCCCC3)cc2NC(=O)/C=C/c2ccc(OC(F)F)cc2)CC1 | ? | . | ? | 6.3µM | ? | .
CC(OC(=O)CCc1cc(C(C)(C)C)c(O)c(C(C)(C)C)c1)C(=O)NC1CC1 (centres undefined) | ? | . | 13µM | ? | . | .
O=C(C1CCCN(c2ncnc3c2nc2n3CCCCC2)C1)N1CCN(c2cccc(Cl)c2)CC1 (centres undefined) | / | ? | / | / | / | .
CCOC(=O)N1CCc2c(sc3c2c(=O)n(Cc2ccccc2)c(=O)n3CC(=O)Nc2ccc(F)cc2)C1 | ? | . | . | . | . | .
O=[N+]([O-])c1cccc(-c2nc(-c3cccs3)c(-c3cccs3)[nH]2)c1 | ? | ? | . | . | ? | .
CCC(=O)N1CCN(c2ccc(NC(=O)COc3ccccc3[N+](=O)[O-])cc2)CC1 | / | 28µM | / | / | / | .
NS(=O)(=O)c1ccc(CCNCc2ccccc2OCc2ccc(Cl)cc2)cc1 | ? | . | . | ? | . | .
Cc1cc(Cl)ccc1OCc1n[nH]c(=S)n1C1CCCCC1 | 23µM | ? | / | ? | / | .
O=C(NC1CCCc2ccccc21)c1cccc(Br)c1 (centres undefined) | . | . | . | . | . | -78
COCCCNC(=O)c1cccn2c(=O)c3cc4ccccc4cc3nc12 | ? | . | / | ? | / | -81.2
C=C(C)C1CC23C(=O)[C@]4(C(=O)c5ccccc5)C[C@@]5(C)CCC(CC2C1(C)C)(C4=O)[C@@]35OC (some centres undefined) | . | / | / | / | / | /
Cc1ccc2nc(-c3ccc(NC(=O)C4CCCO4)cc3)[nH]c2c1 (centres undefined) | ? | . | / | 8.2µM | / | .
COc1ccc(C(=O)c2sc(Nc3ccccc3F)nc2N)cc1 | / | . | / | / | / | .
O=C(NCc1ccccc1Cl)C1CCN(S(=O)(=O)Cc2ccccc2)CC1 | . | . | . | . | . | .
Cc1cccc(NC(=O)c2ccc(S(=O)(=O)N3CCC(C)CC3)cc2)n1 | ? | 31.6µM | ? | . | ? | -76.6
COCC(=O)Nc1cc(C(=O)N2CCc3c(Cl)cccc3C2)c2c(c1)nc(-c1ccncc1)n2C | / | . | . | / | . | /
SMILES | Marburg entry inh | FMDV antiviral | Vaccinia mCherry | Lassa entry inh | VACV Venus inh | HCMV inh
CCCCn1c(N)c(N(CCOC)C(=O)C2CCN(S(=O)(=O)c3ccc(F)cc3)CC2)c(=O)[nH]c1=O | . | . | . | . | . | .
Cc1ccc(CNC(=O)C2CCN(S(=O)(=O)c3cc(-c4noc(C)n4)ccc3C)CC2)cc1 | / | . | ? | . | . | .
COc1ccc(-n2c(C)cc(C(=O)CN3C(=O)c4ccccc4C3=O)c2C)cc1 | ? | . | . | . | . | ?
CC(=O)C(C(=O)Nc1c(C)cccc1C)N(C(=O)Cc1ccc([N+](=O)[O-])cc1)c1ccccc1 (centres undefined) | / | / | / | / | / | .
CCN(CC)CCNC(=O)c1ccc2c(=O)n3nc(Nc4ccccc4OC)sc3nc2c1 | / | . | ? | . | . | -101
O=C(Nc1ccc(Cl)cc1)/C(=C/c1cccc(O)c1)c1nc2ccccc2s1 | ? | 10µM | 11µM | ? | 10µM | -98
O=C(CNC(=S)N(Cc1ccccc1F)C1CCCCC1)NCC1CCCO1 (centres undefined) | ? | . | . | 4.5µM | ? | -61
CC(C)(C)OC(=O)NCC(=O)Oc1cc2oc(=O)cc(-c3ccccc3)c2cc1Cl | . | . | . | . | . | -76
CCC(C)N1C(=O)/C(=C\c2cc3c4c(c2)CCCN4CCC3)C(=O)NC1=S (centres undefined) | . | 31.6µM | . | . | . | .
COc1ccc(C2/C(=C(/O)c3ccc(F)cc3)C(=O)C(=O)N2CCCN(C)C)cc1 (centres undefined) | . | . | . | . | . | -83
O=C(c1ccc(S(=O)(=O)Cc2ccccc2Cl)c([N+](=O)[O-])c1)N1CCN(c2ccccn2)CC1 | ? | 15.8µM | ? | . | . | -97.2
COc1cccc(OC)c1C(=O)Nc1ccc2c(c1)OCCO2 | . | . | / | . | / | -79.1
COc1cccc(/C=N/Nc2cc(-n3nc(C)cc3-c3ccccc3)ncn2)c1O | ? | ? | 13µM | ? | ? | -96
COc1ccc2c3n([n+]([O-])c2c1)C(C)CN=C3c1ccc(C)cc1 (centres undefined) | / | / | / | / | / | .
Cc1ccc(-c2nnc(SCCC(=O)Nc3ccccc3)n2C)cc1 | / | / | . | / | . | /
Cc1ccc2nc(-c3cccs3)c(Nc3c(C)cccc3C)n2c1 | 7.1µM | ? | . | . | . | .
Cc1cc(-c2ccccc2)nc(N/N=C/c2ccccc2)n1 | ? | . | ? | ? | . | .
CC1(C(=O)Nc2ccccc2)CCN1C(=O)Cc1ccc(-c2ccccc2)cc1 (centres undefined) | / | ? | . | / | . | -74
CC1=CC(C)(C)Nc2ccc(OC(=O)CN3C(=O)c4cccc5cccc(c45)C3=O)cc21 | . | ? | . | . | . | -78
COc1cccc(CSc2nc3ccncc3[nH]2)c1 | ? | . | . | ? | . | .
Nc1nc(C2CC2)c(Sc2sc(N)nc2C2CC2)s1 | ? | 25µM | / | 2.5µM | ? | -72
O=C(CCSCc1cnn(-c2ccccc2)c1-n1cccc1)NCc1ccccc1Cl | . | . | . | . | . | .
O=C1N[C@@H](Cc2ccccc2)COC(=O)[C@@H](Cc2ccc(F)cc2)C/C=C\C[C@@H]1CC(=O)N(CCO)Cc1ccccc1 | / | ? | ? | / | 13µM | -96
COc1ccc(NC(=O)N(C)[C@H]2C[C@H]3c4[nH]c5ccc(-c6ccc7c(c6)OCO7)cc5c4CCN3C[C@H]2[C@H](C)O)cc1 | / | . | ? | / | ? | .
O=C(C1CCCN(S(=O)(=O)c2ccc(Br)s2)C1)N1CCN(c2ccccc2)CC1 (centres undefined) | ? | ? | . | ? | . | .
O=C(CSc1nc2ccccc2c(=O)[nH]1)N1CCN(S(=O)(=O)c2ccccc2)CC1 | . | . | / | . | / | .
COc1ccc(NC(=O)c2cnn(-c3ccc(C)c(C)c3)c2C2CCNCC2)cc1OC | / | . | . | . | . | .
